Experiment [1] is described as follows: NCI Yeast Anticancer Drug Screen. Data for the rad50 strain (AID 155).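 Further: 0% = growth of vehicle-only cultures of the same strain.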 The conditions noted are these: S. cerevisiae rad50 strain growth inhibition; at 50.0 µM; active compounds read high. Put shortly:
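Relative growth inhibition (compound vs vehicle) was measured in yeast with a defined repair-gene alteration.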

Experiment [2] in a line: NCI Yeast Anticancer Drug Screen. Data for the mec2-1 strain (AID 157). The conditions noted are these: S. cerevisiae mec2-1 strain, at 50.0 µM, active compounds read high. The procedure, abridged: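 Growth inhibition is read against vehicle-treated controls after compound exposure of the mec2-1 yeast strain, which is defective in DNA damage repair or cell cycle control.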
Experiment [3] can be described thus: NCI Yeast Anticancer Drug Screen. Data for the sgs1 mgt1 strain (AID 161).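 Further: 0% = growth of cultures given vehicle only.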 Particulars: S. cerevisiae sgs1 mgt1 strain, at 50.0 µM, active compounds read high. The procedure, abridged: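 Growth of a repair-deficient yeast mutant was monitored after compound treatment and expressed as inhibition relative to vehicle-treated cultures.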
The nature of experiment [4]: NCI Yeast Anticancer Drug Screen. Data for the cln2 rad14 strain (AID 165).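 Further: 0% = growth equal to vehicle treated cultures.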 The conditions noted are these: S. cerevisiae cln2 rad14 strain, at 50.0 µM, active compounds read high. Put shortly:
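Growth inhibition, relative to vehicle-treated controls, is the read-out. The test organism is a yeast strain with defined genetic alterations, cln2 rad14.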

The nature of experiment [5]: NCI Yeast Anticancer Drug Screen. Data for the bub3 strain (AID 167). Particulars: S. cerevisiae bub3 mutant strain, at 50.0 µM, active compounds read high. The procedure, abridged:
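Screening used yeast with an engineered genetic alteration affecting cell cycle control. Compound-exposed cultures were compared with vehicle cultures, and reduced growth was taken as inhibition.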

The nature of experiment [6]: NCI Yeast Anticancer Drug Screen. Data for the mlh1 rad18 strain (AID 175). The conditions noted are these: S. cerevisiae mlh1 rad18 strain growth inhibition; at 50.0 µM; active compounds read high. The procedure, abridged:
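Cells of a genetically altered yeast strain, deficient in DNA damage repair, were treated with compound. Their growth was then compared with that of vehicle-treated cultures to give inhibition.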

Each structure is given as a SMILES string. About 79,000 compounds went through this panel and 15% of them were active in at least one assay; those are over-represented in the sample as a whole. A number with no mark means an inactive call. Calls of active or inactive are those of the source. No stated cut-off is given here; in the data, active means growth inhibition above about 70%; inactive means the rest.

Take `CC(C)CCOCC(O)CNCCN` (stereo unspecified): the growth inhibition was 12.6% in experiment [1]; 2.5% in experiment [2]; -14.7% in experiment [3]; 5.1% in experiment [4]; -1% in experiment [5]; 12.3% in experiment [6].
As for `OC12CCCCCC1(N1CCOCC1)c1ccccc12` (stereo unspecified), the growth inhibition is -8.2% in experiment [1]; -11.7% in experiment [2]; -29.7% in experiment [3]; -21.1% in experiment [4]; -37.2% in experiment [5]; -24.3% in experiment [6].
For the molecule `COc1c(Cl)cc([N+](=O)[O-])cc1C(=O)O`, the growth inhibition in experiment [1] is 6.4%; in experiment [2] it was 25.9%; in experiment [3] it was -3.55%; in experiment [4], -15.7%; in experiment [5], 15.6%; in experiment [6], 16.9%.
`N=c1ccc([N+](=O)[O-])cn1O`: the growth inhibition in experiment [1] is 13.4%; in experiment [2], 11.7%; in experiment [3] it was -2%; in experiment [4] it was -41.5%; in experiment [5], -2.8%; in experiment [6], 1.95%.
`CCCCCCCCCC(C(=O)OCC)(C(=O)OCC)C1CCCC1`: the growth inhibition in experiment [1] was -26.9%; in experiment [2], -4.6%; in experiment [3] it was -12.1%; in experiment [4], 5.75%; in experiment [5], -7.8%; in experiment [6], -30.1%.
`CSc1nc2ccc(N=Cc3ccccc3O)cc2s1`: the growth inhibition in experiment [1] was -25.5%; in experiment [2], -8.25%; in experiment [3] it was -5.7%; in experiment [4], -12.6%; in experiment [5], 17.7%; in experiment [6], -13.4%.
Turning to `O=C1C=CC2(CC=CCC2)CC1` (stereo unspecified), the growth inhibition in experiment [1] was 5.25%; in experiment [2], -8.4%; in experiment [3], -1.6%; in experiment [4], -23.4%; in experiment [5], -11.8%; in experiment [6] it was 0.55%.
On to `CC(=O)NCCc1[nH]cnc1N=Nc1ccc(Br)cc1`, for which the growth inhibition in experiment [1] was 0.95%; in experiment [2] it was 39.4%; in experiment [3] it was 14.7%; in experiment [4] it was -6.15%; in experiment [5], 52.1%; in experiment [6], 27.3%.
On to `CC(=O)Oc1cc2c(cc1OC(C)=O)C(=O)c1cc3c(cc1C2=O)OCO3`, for which the growth inhibition was -31.7% in experiment [1]; -10.9% in experiment [2]; -1.3% in experiment [3]; -17.2% in experiment [4]; -6.5% in experiment [5]; -12% in experiment [6].
`O=[N+]([O-])c1ccc(-c2ccc([N+](=O)[O-])cc2)cc1`: the growth inhibition in experiment [1] was -2.05%; in experiment [2] it was -0.95%; in experiment [3], 7.7%; in experiment [4], -38.5%; in experiment [5] it was 22.6%; in experiment [6], -13.3%.
Take `Nc1nnc(CCCCCCCc2nnc(N)o2)o1`: the growth inhibition was -6.25% in experiment [1]; 12.6% in experiment [2]; 3.45% in experiment [3]; 7.5% in experiment [4]; 6.85% in experiment [5]; 13.2% in experiment [6].
Turning to `Cc1noc(N)c1Sc1ccc(Br)cc1`, the growth inhibition in experiment [1] was 98.7% (active); in experiment [2], 98.8% (active); in experiment [3] it was 99% (active); in experiment [4], 98.5% (active); in experiment [5], 98.8% (active); in experiment [6] it was 99.1% (active).
On to `CS(=O)CCNC(=O)NS(=O)(=O)c1ccc(Cl)cc1` (stereo unspecified), for which the growth inhibition is -2% in experiment [1]; -18.9% in experiment [2]; -11.3% in experiment [3]; -10.2% in experiment [4]; 3.05% in experiment [5]; -3.15% in experiment [6].
`O=[N+]([O-])c1ccc(O)c(N=Cc2ccc(C=Nc3cc([N+](=O)[O-])ccc3O)cc2)c1`: the growth inhibition in experiment [1] was -24.9%; in experiment [2] it was -19.8%; in experiment [3], -13.8%; in experiment [4], 1.2%; in experiment [5], -5.1%; in experiment [6] it was -17.6%.
Take `N#C/C(C(=N)c1ccccc1)=C1\SS/C(=C(\C#N)C(=N)c2ccccc2)S1`: the growth inhibition in experiment [1] was 7.2%; in experiment [2], 2.35%; in experiment [3], 7.6%; in experiment [4], 23.7%; in experiment [5], 3.7%; in experiment [6], -4.45%.
For `CCc1ccccc1NOC`, the growth inhibition in experiment [1] is 7.65%; in experiment [2] it was -1.9%; in experiment [3] it was -1.05%; in experiment [4] it was -7.15%; in experiment [5], 8.45%; in experiment [6], 9.65%.
Turning to `CC(=O)NNc1nc(C)c(C(=O)NNC(=O)C(=O)Nc2c(Cl)cc([N+](=O)[O-])cc2Cl)s1`, the growth inhibition in experiment [1] is 41.2%; in experiment [2], 22.9%; in experiment [3] it was 45.7%; in experiment [4] it was 29%; in experiment [5], 42.7%; in experiment [6], 18.9%.
For the molecule `C/C(CCc1ccccc1Br)=N/NC(N)=O`, the growth inhibition was -11.1% in experiment [1]; -0.9% in experiment [2]; -8.55% in experiment [3]; -34.4% in experiment [4]; 2.6% in experiment [5]; -11.3% in experiment [6].
For `O=C1C=C/C(=N\N=C(c2ccccc2)c2ccccc2)O1`, the growth inhibition in experiment [1] was -38.1%; in experiment [2] it was -67.8%; in experiment [3] it was -49.6%; in experiment [4] it was 7.45%; in experiment [5], -42.7%; in experiment [6], -28.2%.
Consider `CN(C)CCCN(c1nc2cc(Cl)ccc2o1)c1nc2cc(Cl)ccc2o1`, for which the growth inhibition in experiment [1] is 33.7%; in experiment [2] it was 17.1%; in experiment [3], 36.1%; in experiment [4], 52.9%; in experiment [5] it was 8.7%; in experiment [6], 48.5%.
Turning to `C/C(=C/CCl)[N+](=O)[O-]`, the growth inhibition in experiment [1] was 36.4%; in experiment [2], -10.4%; in experiment [3], -4.95%; in experiment [4] it was -7.35%; in experiment [5], -8.95%; in experiment [6], 14.1%.

The record behind these values is PubChem BioAssay (NCI).
